Laboratory results: PubChem BioAssay
The source made the active and inactive calls.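 Rule for the calls, unless noted: active = fluorescence slope higher than the sample average by over 3 SD (cut at about -0.22 in these data, passing the limit was not always enough); inactive = the rest.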

Test system: not listed separately
Assay: inhibitors of E-selectin induction by TNFa, primary screen, imaging, HUVEC, immunofluorescence, MLSMR starter and 10KST1 sets (AID 487;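 active = visually confirmed hit in the image check and inhibition above 20%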;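 for inhibition: signal is fraction of cell area covered by stained E-selectin grains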;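 for nuclei count: 100% = median nuclei count of all wells on the same plate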)
Settings: HUVEC TNFalpha-induced E-selectin immunofluorescence imaging, at 2 µM; inhibition: stronger effect = higher value; nuclei count: measured here: cell number, toxicity

Row | Compound | inhibition | nuclei count [%]
1 | CC(=O)Nc1ccc(Oc2cc(C#N)c(C#N)cc2N2CCCCCC2)cc1 | -62.5% (inactive) | 127
2 | COc1ccc2cnn(-c3ccccc3)c(=O)c2c1OC | 35.5% (inactive) | 109
3 | COC(=O)c1[nH]c2ccccc2c1NC(=O)CN1CCC(C(N)=O)(N2CCCCC2)CC1 | -114% (inactive) | 168
4 | CCOC(=O)CSc1nc2cc(C(=O)NCc3ccco3)ccc2c(=O)n1-c1ccc(F)cc1 | 7.7% (inactive) | 92.9
5 | CSc1nnc2c3ccccc3n(Cc3ccccc3)c2n1 | 30.6% (inactive) | 86.1
6 | O=C(c1cccs1)c1cn(CC(=O)N2CCc3ccccc3C2)c2ccccc12 | -137% (inactive) | 123
7 | Cc1ccccc1CN1CCN(CC(=O)NCc2ccco2)C1=O | -7.2% (inactive) | 109
8 | Cc1ccc(CC23CN4CCN(CC(C4)C2O)C3)c(C)c1 (stereo not given) | -40.9% (inactive) | 116
9 | C[C@H](NC(=O)Nc1ccccc1F)C(=O)O | -78.4% (inactive) | 138
10 | COc1cc(-c2c(C#N)c(N)nc3c2CCCC3)cc(OC)c1OC | -110% (inactive) | 121
11 | Cc1ccc(S(=O)(=O)N2CCCC2C(=O)OCc2ccco2)cc1 (stereo not given) | -0.1% (inactive) | 102
12 | COC(=O)c1ccc(CN(c2ccccc2OC)S(=O)(=O)c2cccs2)o1 | 44.1% (inactive) | 98.6
13 | CCOc1ccc(C(c2nnnn2Cc2ccccc2)N2CCN(C(=O)c3ccco3)CC2)cc1 (stereo not given) | 20% (inactive) | 104
14 | CCOC(=O)Cc1nnc(NC(=O)CSc2nnc3c4ccccc4n(C(C)C)c3n2)s1 | -158% (inactive) | 90.2
15 | O=C(NC1CCCC1)c1cc(-c2cccs2)on1 | 16.1% (inactive) | 105
16 | Cc1ccc(-c2c3c(=O)n(C)c(=O)n(C)c3cn2CCCN2CCOCC2)cc1 | -32% (inactive) | 116
17 | Cc1nnc(C)c2c(C)n(-c3ccc(Br)cc3)c(C)c12 | -47.7% (inactive) | 111
18 | O=C(CCCn1c(=O)c2sccc2n(CC(=O)NCc2ccco2)c1=O)NCc1ccco1 | -49.2% (inactive) | 117
19 | CCOc1ccc2nc(NC(=O)C(NS(=O)(=O)c3cccs3)C(C)C)sc2c1 (stereo not given) | -146% (inactive) | 122
20 | Cc1cc(NC(=O)COC(=O)c2cccc(S(=O)(=O)N3CCOCC3)c2)no1 | 67.8% (active) | 64.5

Row | Compound | inhibition | nuclei count [%]
21 | Cc1nc2sc(C(c3cccc(F)c3)N3CCN(C(=O)c4ccco4)CC3)c(O)n2n1 (stereo not given) | -7% (inactive) | 112
22 | O=C(O)C1CC(=O)N(c2ccc(OCc3c(F)cccc3Cl)cc2)C1 (stereo not given) | -18.6% (inactive) | 116
23 | N#C/C(C(=O)N1CCOCC1)=C1/SC=C(c2ccccc2)N1c1ccccc1 | -118% (inactive) | 118
24 | CCCC(C)C1C(C#N)=C(N)Oc2cc(C)oc(=O)c21 (stereo not given) | -185% (inactive) | 134
25 | Cc1cc(NC(=O)c2ccccc2Oc2ccccc2)no1 | 23.9% (inactive) | 101
26 | CC(C)(C)c1cc(C(=S)N2CCN(CCO)CC2)cc(C(C)(C)C)c1O | -150% (inactive) | 128
27 | CCC(C)NC(=O)C1CCCN(S(=O)(=O)c2ccc(-n3cnnn3)cc2)C1 (stereo not given) | -9.5% (inactive) | 108
28 | CC1(C)C2CCC1(CS(=O)(=O)NCc1ccc(C(=O)O)cc1)C(=O)C2 (stereo not given) | 46.1% (inactive) | 100
29 | Cc1nnc(NC(=O)Nc2cccc(Cl)c2)s1 | 9.5% (inactive) | 114
30 | O=C(CN1CCOCC1)N1CCN(C(=O)CN2CCOCC2)CC1 | -63.9% (inactive) | 120
31 | COc1ccc2c(c1OC)C(=O)OC2Nn1cncn1 (stereo not given) | 1.1% (inactive) | 108
32 | N#Cc1cnc(SCC(=O)Nc2ccccc2C(F)(F)F)nc1N | -205% (inactive) | 121
33 | O=C(NCc1ccco1)C1CC(=O)N(c2ccc(F)cc2)C1 (stereo not given) | -34.5% (inactive) | 124
34 | CCOC(=O)C1CCCN(c2nc3ccccc3nc2C(C#N)C(=O)NCc2ccccc2)C1 (stereo not given) | -40% (inactive) | 126
35 | CCOc1cc(C)c(Cl)cc1S(=O)(=O)N(C)C | -5.4% (inactive) | 99.4
36 | Cc1c(C(=O)O)oc2ccc(S(=O)(=O)NCCC3=CCCCC3)cc12 | -36.3% (inactive) | 114
37 | CCOC(=O)CSC1=Nc2ccccc2C2=NC(CC(=O)NCc3ccc(OC)cc3)C(=O)N12 (stereo not given) | -23.1% (inactive) | 91.7
38 | COc1ccc(C(F)(F)F)cc1NC(=O)c1nc2nc(C)cc(C(F)F)n2n1 | -22.3% (inactive) | 103
39 | CCSc1nc2c(c(=O)n(C)c(=O)n2C)n1Cc1ccc(Cl)cc1 | -15.6% (inactive) | 112
40 | O=C(COC(=O)c1ccco1)NCc1cccs1 | 7.8% (inactive) | 88.2

Molecular target: Voltage-gated potassium channel subunit beta-2 (Rattus norvegicus) (UniProt P62483)
Sequence (P62483 whole entry, looked up): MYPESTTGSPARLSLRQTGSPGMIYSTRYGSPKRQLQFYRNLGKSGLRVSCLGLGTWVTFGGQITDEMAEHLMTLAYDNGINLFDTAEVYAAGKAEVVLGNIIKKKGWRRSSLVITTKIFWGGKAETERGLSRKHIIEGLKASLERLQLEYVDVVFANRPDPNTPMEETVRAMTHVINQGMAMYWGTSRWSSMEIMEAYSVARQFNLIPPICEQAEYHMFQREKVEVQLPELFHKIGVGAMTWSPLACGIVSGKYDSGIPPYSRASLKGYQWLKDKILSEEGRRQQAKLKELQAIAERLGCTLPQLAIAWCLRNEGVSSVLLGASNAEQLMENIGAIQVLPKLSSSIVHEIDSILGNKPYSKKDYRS
Assay: KvBeta enzyme negative modulators, primary screen, biochemical, NADPH fluorescence (AID 622);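 note: slope of raw intensity against log time taken from 70 to 1610 s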
Settings: recombinant KvBeta, 4-cyanobenzaldehyde reduction, at 10 µM, stronger effect = higher value

Row | Compound | fluorescence slope
41 | CC(=O)Nc1ccc(Oc2cc(C#N)c(C#N)cc2N2CCCCCC2)cc1 | -0.377 (inactive)
42 | COc1ccc2cnn(-c3ccccc3)c(=O)c2c1OC | -0.549 (inactive)
43 | COC(=O)c1[nH]c2ccccc2c1NC(=O)CN1CCC(C(N)=O)(N2CCCCC2)CC1 | -0.598 (inactive)
44 | CCOC(=O)CSc1nc2cc(C(=O)NCc3ccco3)ccc2c(=O)n1-c1ccc(F)cc1 | -0.481 (inactive)
45 | CSc1nnc2c3ccccc3n(Cc3ccccc3)c2n1 | -0.45 (inactive)
46 | O=C(c1cccs1)c1cn(CC(=O)N2CCc3ccccc3C2)c2ccccc12 | -0.519 (inactive)
47 | Cc1ccccc1CN1CCN(CC(=O)NCc2ccco2)C1=O | -0.511 (inactive)
48 | Cc1ccc(CC23CN4CCN(CC(C4)C2O)C3)c(C)c1 (stereo not given) | -0.494 (inactive)
49 | C[C@H](NC(=O)Nc1ccccc1F)C(=O)O | -0.602 (inactive)
50 | COc1cc(-c2c(C#N)c(N)nc3c2CCCC3)cc(OC)c1OC | -0.534 (inactive)
51 | Cc1ccc(S(=O)(=O)N2CCCC2C(=O)OCc2ccco2)cc1 (stereo not given) | -0.499 (inactive)
52 | COC(=O)c1ccc(CN(c2ccccc2OC)S(=O)(=O)c2cccs2)o1 | -0.534 (inactive)
53 | CCOc1ccc(C(c2nnnn2Cc2ccccc2)N2CCN(C(=O)c3ccco3)CC2)cc1 (stereo not given) | -0.492 (inactive)
54 | CCOC(=O)Cc1nnc(NC(=O)CSc2nnc3c4ccccc4n(C(C)C)c3n2)s1 | -0.554 (inactive)
55 | O=C(NC1CCCC1)c1cc(-c2cccs2)on1 | -0.441 (inactive)
56 | Cc1ccc(-c2c3c(=O)n(C)c(=O)n(C)c3cn2CCCN2CCOCC2)cc1 | -0.414 (inactive)
57 | Cc1nnc(C)c2c(C)n(-c3ccc(Br)cc3)c(C)c12 | -0.497 (inactive)
58 | O=C(CCCn1c(=O)c2sccc2n(CC(=O)NCc2ccco2)c1=O)NCc1ccco1 | -0.567 (inactive)
59 | CCOc1ccc2nc(NC(=O)C(NS(=O)(=O)c3cccs3)C(C)C)sc2c1 (stereo not given) | -0.423 (inactive)
60 | Cc1cc(NC(=O)COC(=O)c2cccc(S(=O)(=O)N3CCOCC3)c2)no1 | -0.471 (inactive)

Row | Compound | fluorescence slope
61 | Cc1nc2sc(C(c3cccc(F)c3)N3CCN(C(=O)c4ccco4)CC3)c(O)n2n1 (stereo not given) | -0.306 (inactive)
62 | O=C(O)C1CC(=O)N(c2ccc(OCc3c(F)cccc3Cl)cc2)C1 (stereo not given) | -0.568 (inactive)
63 | N#C/C(C(=O)N1CCOCC1)=C1/SC=C(c2ccccc2)N1c1ccccc1 | -0.277 (inactive)
64 | CCCC(C)C1C(C#N)=C(N)Oc2cc(C)oc(=O)c21 (stereo not given) | -0.455 (inactive)
65 | Cc1cc(NC(=O)c2ccccc2Oc2ccccc2)no1 | -0.532 (inactive)
66 | CC(C)(C)c1cc(C(=S)N2CCN(CCO)CC2)cc(C(C)(C)C)c1O | -0.534 (inactive)
67 | CCC(C)NC(=O)C1CCCN(S(=O)(=O)c2ccc(-n3cnnn3)cc2)C1 (stereo not given) | -0.279 (inactive)
68 | CC1(C)C2CCC1(CS(=O)(=O)NCc1ccc(C(=O)O)cc1)C(=O)C2 (stereo not given) | -0.606 (inactive)
69 | Cc1nnc(NC(=O)Nc2cccc(Cl)c2)s1 | -0.574 (inactive)
70 | O=C(CN1CCOCC1)N1CCN(C(=O)CN2CCOCC2)CC1 | -0.468 (inactive)
71 | COc1ccc2c(c1OC)C(=O)OC2Nn1cncn1 (stereo not given) | -0.565 (inactive)
72 | N#Cc1cnc(SCC(=O)Nc2ccccc2C(F)(F)F)nc1N | -0.371 (inactive)
73 | O=C(NCc1ccco1)C1CC(=O)N(c2ccc(F)cc2)C1 (stereo not given) | -0.593 (inactive)
74 | CCOC(=O)C1CCCN(c2nc3ccccc3nc2C(C#N)C(=O)NCc2ccccc2)C1 (stereo not given) | -0.459 (inactive)
75 | CCOc1cc(C)c(Cl)cc1S(=O)(=O)N(C)C | -0.565 (inactive)
76 | Cc1c(C(=O)O)oc2ccc(S(=O)(=O)NCCC3=CCCCC3)cc12 | -0.454 (inactive)
77 | CCOC(=O)CSC1=Nc2ccccc2C2=NC(CC(=O)NCc3ccc(OC)cc3)C(=O)N12 (stereo not given) | -0.476 (inactive)
78 | COc1ccc(C(F)(F)F)cc1NC(=O)c1nc2nc(C)cc(C(F)F)n2n1 | -0.498 (inactive)
79 | CCSc1nc2c(c(=O)n(C)c(=O)n2C)n1Cc1ccc(Cl)cc1 | -0.527 (inactive)
80 | O=C(COC(=O)c1ccco1)NCc1cccs1 | -0.534 (inactive)
